The list is not random: actives were taken first. Their share in the collection is about 4.1%.
hgDAF-12 ag: activates the H. glycines DAF-12 receptor ligand-binding domain; HEK293 GAL4-hgDAF12 UAS-luciferase reporter, agonist luminescence; normalized to butyrate control; activation, % at 6.8 µM; 1.8% of 370,000 active;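 active = activation above a cutoff set at the mean of all screened compounds plus 3 SD, cut at about 10% in these data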;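 also: 0% = DMSO wells and 100% = sodium butyrate wells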
hcDAF-12 act: H. contortus DAF-12 activation, primary screen; HEK293 hcDAF-12 lit1-tk-luc reporter, luminescence; 0% DMSO, 100% Δ7-dafachronic acid; activation, % at 6.8 µM; 1.4% of 370,000 active;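 active = activation above the mean of all tested compounds plus 3 SD, cut at about 5.5% in these data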;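 also: 100% = response to 3 µM Δ7-dafachronic acid high control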
DAX1 inh-1: inhibitors of DAX1 repression of SF-1 activated StAR promoter | HEK293T StAR-luciferase reporter, SF-1/DAX-1 repression relief | inhibition, % at 6.8 µM | 1.1% of 370,000 active;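 active = inhibition above the mean over all tested compounds plus 3 SD, cut at about 3.6% in these data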;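 also: 0% = DAX-1 cells with DMSO and 100% = cells lacking DAX-1 with DMSO; higher inhibition means more luminescence from relief of DAX-1 repression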
DAX1 inh-2: inhibits human nuclear receptor DAX1 | 0.99% of 340,000 active | P51843 | HEK293 Gal4-DAX1 luciferase reporter, luminescence | inhibition, % at 6.75 µM;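 active = inhibition above the mean over all tested compounds plus 3 SD, cut at about 4.2% in these data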;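 also: 0% = DAX1-transfected cells with DMSO and 100% = empty-vector control cells with DMSO; inhibition shows as a rise in luminescence from relieved DAX1 repression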
Target sequence (P51843 207-470 limits assumed): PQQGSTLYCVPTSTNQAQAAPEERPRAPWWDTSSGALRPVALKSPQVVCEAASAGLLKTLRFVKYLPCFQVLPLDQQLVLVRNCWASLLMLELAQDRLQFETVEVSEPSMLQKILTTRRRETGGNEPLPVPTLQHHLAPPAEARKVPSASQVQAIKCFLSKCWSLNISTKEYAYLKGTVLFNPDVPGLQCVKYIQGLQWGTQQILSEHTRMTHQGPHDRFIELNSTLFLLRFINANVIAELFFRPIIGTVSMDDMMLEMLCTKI
ssDAF12 agonist: S. stercoralis DAF-12 activation, primary screen. 1% of 370,000 active. HEK293 ssDAF-12/GRIP1 lit1-tk-luc reporter, luminescence; % of 3 µM dafachronic acid response. activation, % at 6.8 µM;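 active = activation above the mean over all tested compounds plus 3 SD, cut at about 0.9% in these data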;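 also: 0% = DMSO-only wells and 100% = 3 µM delta7-dafachronic acid wells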
The depositor's hits bear a star; / = not tested or not shown.

SMILES | hgDAF-12 ag | hcDAF-12 act | DAX1 inh-1 | DAX1 inh-2 | ssDAF12 agonist
CC(=O)Nc1ccc(NC(=O)CCn2nnc3ccccc32)cc1 | 1 | 4 | 0 | -1 | 1.3*
O=C(COC(=O)c1ccccc1Br)NCCN1C(=O)CSC1=O | 3 | 1 | 0 | 0 | -1
CC(=O)c1ccccc1NC(=O)Cn1c(=O)cnc2ccccc21 | -2 | 6.1* | 0 | 4 | 0
CN(C)N=Nc1ccc(-c2cn(Cc3ccccc3)cn2)cc1 | 10 | 2 | 1 | 2 | 1.0*
NC(=O)[C@@H]1CCCN1C(=O)c1cc(COc2ccc3c(c2)CCCC3)on1 | 7 | 1 | 4.5* | 0 | 0
COCc1cc(=O)[nH]c(-c2csc(C)n2)n1 | 1 | 0 | 0 | 2 | -1
COC(=O)c1cn[nH]c1NC(=S)Nc1ccc(C)cc1Cl | 8 | 5 | 4.2* | 0 | -1
CNc1cncc(-c2c(OC)cccc2OC)n1 | 0 | 0 | 0 | / | -1
CCCc1cc(C(=O)Nc2nnc(C)s2)cs1 | 11* | 3 | 3 | 2 | 0
Cc1ccc(C)n1NC(=O)c1ccccc1[N+](=O)[O-] | 3 | -1 | 0 | 0 | -1
O=C(CSc1nc2ccccc2[nH]1)c1ccc2c(c1)OCO2 | 5 | -1 | 0 | 6.0* | -1
COc1ccc(OCc2cccc(C(=O)Nc3cc(C)on3)c2)cc1 | 10 | 4 | 2 | -4 | 0
COc1ccc(N2CCN(C(=O)c3cc4c(-c5ccc(Cl)cc5)nn(C)c4s3)CC2)cc1 | -3 | 6.0* | 0 | 2 | 0
O=C(O)c1ccc(/C=N/Nc2cccc(C(F)(F)F)c2)cc1 | 3 | 1 | 4.3* | 0 | -1
Cc1nc2sc(C(=O)NC3CC3)c(N)c2c(C)c1Cl | 8 | 4 | 1 | / | 0.9*
O=C(CN1C(=O)c2ccccc2S1(=O)=O)NCc1c(F)cccc1F | 1 | 0 | 0 | 4.9* | -1
CN(c1ccccc1)S(=O)(=O)c1ccc(C(=O)NCC(c2ccco2)N2CCCCC2)cc1 (stereo not given) | -2 | 0 | 1 | 0 | -2
Cc1ccc(/C=N/Nc2ccccn2)s1 | 11* | 1 | 0 | 1 | 0
CC(C)(C)NC(=O)CSc1nnc(NC(=O)c2ccccc2Cl)s1 | 5 | 0 | 1 | 4 | -1
c1ccc(Sc2ccncc2)cc1 | 0 | 1 | 0 | 5.7* | -1
O=C(CNC(=O)c1ccccc1Cl)c1ccccc1 | 13* | 2 | 1 | 4 | 0
CCOC(=O)c1c(C)nn(-c2ccc(NC(=O)/C=C/C(=O)O)cc2)c1C | -14 | -8 | -2 | -5 | -4
Cc1ccc(S(=O)(=O)Nc2nc3ccc(N)cc3s2)cc1 | -1 | -2 | 0 | 0 | -1
CC1CCC(NC(=O)C2CCN(c3cnccn3)CC2)CC1 (stereo not given) | 0 | -1 | 0 | 7.1* | -1
CSc1ccc(Cl)c(C(=O)Nc2ccc(Cl)cn2)c1 | 3 | -1 | 0 | 0 | -1
SMILES | hgDAF-12 ag | hcDAF-12 act | DAX1 inh-1 | DAX1 inh-2 | ssDAF12 agonist
CCc1ccc2oc(C(=O)Nc3cccnc3)c(C)c2c1 | / | / | / | 5.1* | /
CCOC(=O)c1sc(-c2ccc(OC)cc2)cc1N | 12* | 4 | 2 | 3 | 0
N#Cc1ccc(Cn2ccc3ccc(-c4ccc5ccn(C(=O)C6CC6)c5c4)cc32)cc1 | 2 | 1 | 0 | / | -2
CCCn1c(NC(=O)c2ccccc2)nc(Cc2ccccc2)c1Cc1ccccc1 | -2 | 0 | 0 | / | -1
O=C(N/N=C/c1cc(Br)ccc1O)c1cccc(N2CCCC2=O)c1 | -9 | -2 | -2 | 2 | -1
Brc1ccc(-c2nc(-c3ccccc3)no2)o1 | 12* | 6.1* | 3 | 4 | 1.4*
O=C(NCCNCc1ccc(F)cc1)c1ccco1 | -2 | -1 | -1 | 0 | -2
Cn1c(SCC(=O)Nc2ccc(C(=O)O)cc2)nnc1-c1ccccn1 | 0 | -1 | 1 | / | -1
CCOC(=O)[C@@]12CN(C(=O)OC(C)(C)C)CC=C1N(Cc1ccc(OC)cc1)C(=O)[C@H]2CC(=O)NCc1ccc(C)o1 | -2 | -3 | -1 | / | -1
C[C@H]1COc2cccc(N3CCCC3)c2S(=O)(=O)N1C | -2 | 0 | 0 | / | -1
COc1ccc(-c2nc3c4ccccc4ccn3c2Cc2ccsc2)cc1OC | 10 | 6.4* | 0 | / | 1
Cc1ccccc1C(=O)N(Cc1ccccn1)CC1CCCO1 (stereo not given) | 3 | -2 | 1 | / | 0
Cc1ccc(-c2csc(NC(=O)c3cccc(S(=O)(=O)N4CCN(C)CC4)c3)n2)cc1 | 3 | 1 | 0 | 0 | -1
O=C(OC12CCCN(C1)/C(=C/c1cccnc1)C2)C1CCCCC1 (stereo not given) | -4 | -4 | -3 | / | -2
CC(C)CN1C(=O)[C@@]2(CC(=O)N(C)C2c2ccccc2)c2cc(-n3cc(-c4ccccc4)nn3)ccc21 (stereo not given in full) | 3 | -1 | 0 | / | -1
CCN1CCCC1CNC(=O)Cn1cc2c(n1)CCC(C)C2 (stereo not given) | 3 | 3 | 0 | 4.5* | -1
CCN(CC)S(=O)(=O)c1ccc(-c2csc(C)n2)cc1 | -1 | -1 | 1 | 6.5* | -1
Fc1ccc(N2N=C(c3cccs3)CC2c2ccccc2)cc1 (stereo not given) | 0 | -1 | -1 | 0 | -2
Cc1cc(=S)c2ccccc2[nH]1 | -2 | 0 | -1 | 0 | 1.3*
C(=N\Nc1nc2ccccc2[nH]1)/c1ccc2c(c1)OCO2 | 10 | 4 | 3 | 8.0* | 0
CSc1nnc(SCC2=NNC(=O)SC2)s1 | 1 | -1 | 0 | 0 | 0.9*
COc1nc(-c2ccc(C)cc2)ccc1-c1noc(-c2ccco2)n1 | 2 | 0 | -1 | 1 | -1
Cc1cc(C)cc(OCC(O)CN2CC(C)OC(C)C2)c1 (stereo not given) | -1 | -1 | 1 | 6.5* | 0
O=C(c1ccc(-c2ccccc2)cc1)N1CCN(c2ccccc2)CC1 | 5 | 1 | 0 | 4.8* | 1
O=C(N[C@H](C(=O)O)c1ccccc1)C1CCC(Cn2cnc3ccccc3c2=O)CC1 (stereo not given in full) | 0 | 2 | 0 | 4.6* | -1
